We go through twelve compounds from PubChem BioAssay.

“And” between values parts separate entries of the source, which are not always exact repeats. Equal values may be shown once. Inconclusive results are not listed. Where a structure was tested more than once in an assay, its records may differ in their call. The source made the active and inactive calls.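 The calls were made as follows, unless noted: active = compounds whose cell count with miR-34 switched on is under 0.7 times the count with it off; inactive = the rest.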

As a reminder, the viability is a read-out of living cells in per cent, often relative to untreated cells. A word on the inhibition: it is the relative decrease from the control value, in per cent.

Assay [1] in a line: sensitizers of A549 cells to miR-34 induction, primary screen, imaging, A549 dox-inducible miR-34, nuclei and caspase counts (AID 1347080). Particulars: A549 miR-34 inducible, Hoechst nuclei count, 48 h.
Assay [2] can be described thus: survival rescue of mitochondrial mutant cells in low glucose, primary screen, MELAS cybrids, Rieske KO mouse fibroblasts, CellTiter-Glo (AID 1508586;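 active = mean z-score across replicates of 1.96 or higher in either the MELAS or the Rieske mutant cell line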;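 also: z relative to plate mean and SD of compound and empty wells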). On the technique in general: In ATP-based viability assays light output follows the ATP content of the culture.
Assay [3] in a line: viability rescue of complex I mutant cybrids, primary screen, cell-based, galactose medium, ATP luminescence (AID 1645843;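 active = z-score of at least 1.8 in each of two replicates, scored against plate mean and spread of sample wells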;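 also: positive z means more ATP and so rescue of galactose-driven cybrid death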). Particulars: complex I mutant cybrid cells, 72 h, stronger effect = higher value.
A short description of assay [4]: liver-stage malaria parasite growth inhibition, primary screen, cell-based, HepG2, luciferase luminescence, HepG2 viability (AID 624349; in the data active = parasite load remaining mostly below about 12%, no sharp cut-off; inactive = mostly above about 10%;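 also: 100% = mean of DMSO negative control wells on the same plate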). The note with it: P. berghei liver stage in HepG2, luciferase luminescence, concentration not given here; parasite load remaining: stronger effect = lower value; viability: measured here: HepG2 viability without parasites.
Assay [5] concerns the target NAD(+) hydrolase SARM1 (Homo sapiens) (UniProt Q6SZW1). Put plainly: SARM1 TIR NADase inhibitors, cell lysate, NAD-Glo luminescence (AID 1508614;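 active = compound whose remaining NAD level is above about 45 nM, limit read from the data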;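 also: higher remaining NAD means stronger inhibition of SARM1 NADase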). The note with it: SAM-TIR HEK293T lysate NADase, at 1 µM, stronger effect = higher value.
Assay [6] has as its target Mitogen-activated protein kinase 7 (Homo sapiens) (UniProt Q13164). The assay can be described thus: ERK5 transactivation activators in reporter cells, primary screen, cell-based, HTS (AID 1508626;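 active = luciferase signal above three times the same-plate solvent-only control wells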;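 also: luciferase driven by Gal4-ERK5 fusion binding five Gal4 sites before minimal TATA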). The note with it: HeLa Gal4-ERK5 transactivation, 18 h, at 5 µM, stronger effect = higher value.
The target of assay [7] is ATP-dependent translocase ABCB1 (Homo sapiens) (UniProt P08183). Put plainly: MDR1 (ABCB1) efflux transporter inhibition, cell-based (AID 377; in the data active = fluorescence slope change above about 50%). Particulars: MDR1-expressing cells, fluorescent substrate accumulation slope; stronger effect = higher value; concentration not given here.
ATP-dependent translocase ABCB1 (Homo sapiens), sequence (P08183 whole entry, looked up): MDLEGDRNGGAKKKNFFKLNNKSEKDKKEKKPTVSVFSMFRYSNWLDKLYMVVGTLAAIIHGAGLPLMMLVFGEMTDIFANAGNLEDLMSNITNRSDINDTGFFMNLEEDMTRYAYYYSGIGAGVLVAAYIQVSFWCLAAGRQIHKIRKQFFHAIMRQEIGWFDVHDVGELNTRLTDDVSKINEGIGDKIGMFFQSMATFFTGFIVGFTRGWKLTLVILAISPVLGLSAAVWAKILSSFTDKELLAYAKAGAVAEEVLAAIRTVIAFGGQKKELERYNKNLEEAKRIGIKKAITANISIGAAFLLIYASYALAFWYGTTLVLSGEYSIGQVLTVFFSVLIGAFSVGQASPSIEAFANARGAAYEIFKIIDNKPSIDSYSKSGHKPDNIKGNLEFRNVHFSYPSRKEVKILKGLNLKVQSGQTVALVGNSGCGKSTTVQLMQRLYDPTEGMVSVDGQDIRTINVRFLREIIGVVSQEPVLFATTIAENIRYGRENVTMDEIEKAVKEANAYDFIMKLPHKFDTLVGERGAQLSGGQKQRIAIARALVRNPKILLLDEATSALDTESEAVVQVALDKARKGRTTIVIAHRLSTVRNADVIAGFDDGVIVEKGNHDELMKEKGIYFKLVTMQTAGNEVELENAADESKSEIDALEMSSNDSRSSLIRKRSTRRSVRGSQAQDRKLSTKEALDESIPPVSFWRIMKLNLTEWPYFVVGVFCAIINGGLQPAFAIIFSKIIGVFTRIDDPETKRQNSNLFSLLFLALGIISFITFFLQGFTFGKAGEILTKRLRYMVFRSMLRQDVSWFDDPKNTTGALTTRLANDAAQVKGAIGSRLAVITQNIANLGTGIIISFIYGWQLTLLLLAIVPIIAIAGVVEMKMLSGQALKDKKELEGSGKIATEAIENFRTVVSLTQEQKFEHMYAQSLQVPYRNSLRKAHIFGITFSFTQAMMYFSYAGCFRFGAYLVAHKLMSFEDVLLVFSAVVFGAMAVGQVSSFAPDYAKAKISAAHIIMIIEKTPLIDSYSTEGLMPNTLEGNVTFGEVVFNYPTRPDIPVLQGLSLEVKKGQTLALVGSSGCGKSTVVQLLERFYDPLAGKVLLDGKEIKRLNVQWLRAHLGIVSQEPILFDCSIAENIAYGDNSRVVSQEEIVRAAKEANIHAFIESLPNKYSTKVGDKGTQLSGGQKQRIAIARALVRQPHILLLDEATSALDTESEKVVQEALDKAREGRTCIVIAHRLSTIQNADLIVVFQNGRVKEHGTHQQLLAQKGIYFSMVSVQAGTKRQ
Assay [8] in a line: hESC survival regulators, cell-based (AID 493140; call rule not given here;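 also: cells exposed to compounds for four days before counting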). Particulars: human embryonic stem cell survival screen; stronger effect = higher value.
A short description of assay [9]: circadian clock period modulators, cell-based, LOPAC library, luminescence reporter (AID 2774; call rule not given here;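 also: values are relative to mean of DMSO wells on each plate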). The note with it: circadian reporter cells, at 7 µM, actives lie on both sides.
For assay [10], the system named is Hepatitis C virus NS3 helicase. The assay can be described thus: HCV NS3 helicase inhibitors, primary screen, biochemical, fluorescence polarization, LOPAC1280 library (AID 687035; in the data active = inhibition above about 37%). Particulars: Purified HCV NS3 helicase, Cy5-dT15 ssDNA binding fluorescence polarization; stronger effect = higher value; concentration not given here. (Fluorescence polarisation rises when a labelled molecule tumbles more slowly, as on binding a larger partner.)

Assay [11] is described as follows: Cy5 fluorescence quenching or enhancement artefacts, artefact control for HCV NS3 helicase inhibitor project, biochemical, LOPAC1280 (AID 687037; call rule not given here). The note with it: Cy5-DNA-NS3h complex fluorescence interference counterscreen. (A counterscreen serves to expose hits that act by an unwanted route or on another target.)
Assay [12] can be described thus: phospholipid biosynthesis inhibitors in animal cells, primary screen, cell-based, LOPAC library, screen 4 (AID 1347384; call rule not given here). The note with it: phospholipid biosynthesis inhibition screen, at 10 µM.
The mark [13] stands for this setting: stronger effect = lower value, cell number ratio, induced over uninduced.
Setting [14] is: measured here: relative caspase fold change +Dox/-Dox.
Setting [15] is: measured here: total cells with miR-34 induction, stronger effect = lower value.
The mark [16] stands for this setting: measured here: total cells without miR-34 induction.
Setting [17] is: MELAS cybrid survival, CellTiter-Glo 48 h, stronger effect = higher value.
The mark [18] stands for this setting: Rieske KO mouse fibroblast survival, CellTiter-Glo 72 h.

Mitogen-activated protein kinase 7 (Homo sapiens), sequence (Q13164 whole entry, looked up, the tested form may be a part): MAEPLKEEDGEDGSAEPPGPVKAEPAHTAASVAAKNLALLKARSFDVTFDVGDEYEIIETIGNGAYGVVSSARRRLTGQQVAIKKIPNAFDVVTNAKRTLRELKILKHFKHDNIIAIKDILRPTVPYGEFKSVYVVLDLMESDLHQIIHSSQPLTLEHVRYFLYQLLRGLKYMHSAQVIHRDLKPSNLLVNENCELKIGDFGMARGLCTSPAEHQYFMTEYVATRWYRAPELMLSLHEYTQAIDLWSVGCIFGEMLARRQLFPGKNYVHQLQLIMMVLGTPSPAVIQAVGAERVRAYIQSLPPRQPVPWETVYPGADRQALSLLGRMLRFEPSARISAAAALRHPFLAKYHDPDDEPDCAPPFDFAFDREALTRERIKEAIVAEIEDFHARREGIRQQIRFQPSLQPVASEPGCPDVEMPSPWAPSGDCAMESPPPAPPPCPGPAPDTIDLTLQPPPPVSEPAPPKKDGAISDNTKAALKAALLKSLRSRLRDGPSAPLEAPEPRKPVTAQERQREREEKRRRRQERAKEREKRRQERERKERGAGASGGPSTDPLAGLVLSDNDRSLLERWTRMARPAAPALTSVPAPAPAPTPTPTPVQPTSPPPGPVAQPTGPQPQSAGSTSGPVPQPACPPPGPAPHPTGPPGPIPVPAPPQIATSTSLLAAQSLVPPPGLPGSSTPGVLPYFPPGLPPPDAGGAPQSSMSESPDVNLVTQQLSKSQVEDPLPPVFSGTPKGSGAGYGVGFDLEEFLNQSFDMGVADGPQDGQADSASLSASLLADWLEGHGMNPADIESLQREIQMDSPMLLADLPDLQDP
NAD(+) hydrolase SARM1 (Homo sapiens), sequence (Q6SZW1 whole entry, looked up, the tested form may be a part): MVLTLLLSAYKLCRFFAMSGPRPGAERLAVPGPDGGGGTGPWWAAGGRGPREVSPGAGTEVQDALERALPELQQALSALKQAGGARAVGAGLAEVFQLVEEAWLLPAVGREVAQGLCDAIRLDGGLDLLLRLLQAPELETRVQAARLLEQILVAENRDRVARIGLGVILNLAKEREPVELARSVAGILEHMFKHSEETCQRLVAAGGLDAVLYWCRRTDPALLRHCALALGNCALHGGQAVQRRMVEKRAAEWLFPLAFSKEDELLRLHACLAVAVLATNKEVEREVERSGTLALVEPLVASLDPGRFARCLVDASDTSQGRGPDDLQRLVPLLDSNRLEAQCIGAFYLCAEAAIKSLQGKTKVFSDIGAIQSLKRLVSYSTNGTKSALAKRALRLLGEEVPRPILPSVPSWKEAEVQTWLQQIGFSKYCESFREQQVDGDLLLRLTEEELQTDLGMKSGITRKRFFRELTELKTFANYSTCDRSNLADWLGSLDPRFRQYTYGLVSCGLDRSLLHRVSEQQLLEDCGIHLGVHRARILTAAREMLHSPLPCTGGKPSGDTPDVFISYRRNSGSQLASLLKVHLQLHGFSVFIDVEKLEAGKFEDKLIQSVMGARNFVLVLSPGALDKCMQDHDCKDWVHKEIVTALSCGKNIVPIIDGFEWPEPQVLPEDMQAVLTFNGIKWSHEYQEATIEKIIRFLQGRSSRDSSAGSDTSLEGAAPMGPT

As for `CN(CC=CC#CC(C)(C)C)Cc1cccc2ccccc12`, the fold change was 0.964 (inactive) and 0.918 (inactive) and 0.968 (inactive) in assay [1] (setting [13]); 2.12 and 1.02 and 0.751 in [1] (setting [14]). The cell count in [1] (setting [15]) is 9310 and 7680 and 9620; in assay [1] (setting [16]), 9660 and 8370 and 9940. In addition, the z-score is -0.142 (inactive) and -0.315 (inactive) in assay [2] (setting [17]); -0.993 and 0.763 in assay [2] (setting [18]); -1.88 (inactive) in assay [3].

`COc1ccc2cc(C(C)C(=O)O)ccc2c1` (configuration not stated): the parasite load remaining in assay [4] was 40.8% (inactive). For the same compound, in [4], the viability turned out to be 47.4%. The fold change was 0.873 (inactive) and 1.59 (inactive) and 0.829 (inactive) in [1] (setting [13]); 1.19 and 0.614 and 0.98 in assay [1] (setting [14]). Moreover, the cell count in [1] (setting [15]) is 8070 and 7920 and 7570; in [1] (setting [16]) it was 9240 and 4980 and 9130. Moreover, the z-score is -0.171 (inactive) and 0.614 (inactive) in [2] (setting [17]); 0.627 and 0.253 in assay [2] (setting [18]); 0.575 (inactive) in assay [3].

Take `CC[C@H](C)[C@H]1O[C@]2(CC[C@@H]1C)C[C@@H]1C[C@@H](C/C=C(\C)[C@@H](O[C@H]3C[C@H](OC)[C@@H](O[C@H]4C[C@H](OC)[C@@H](O)[C@H](C)O4)[C@H](C)O3)[C@@H](C)/C=C/C=C3\CO[C@@H]4[C@H](O)C(C)=C[C@@H](C(=O)O1)[C@]34O)O2`: the parasite load remaining in [4] is 26.5% (inactive) and 28.8% (inactive). The viability in assay [4] was 44.6% and 96.5%. Further, the fold change was 0.862 (inactive) and 0.935 (inactive) in [1] (setting [13]); 0.479 and 1.24 in [1] (setting [14]). The cell count is 6180 and 7180 in [1] (setting [15]); 7170 and 7680 in [1] (setting [16]). The z-score in assay [2] (setting [17]) is -1.97 (inactive) and -0.0039 (inactive); in [2] (setting [18]), 0.878 and -0.186; in assay [3], -1.77 (inactive). Moreover, in assay [5], the remaining NAD is 10 nM (inactive). Further, the luciferase signal in [6] was 44 AU (inactive).

Take `C[C@@H]1NC(=O)NC1=O`: the fluorescence slope change in [7] was 57.7% (active). Besides, in assay [8], the survival was 3.92 (inactive). Also, the parasite load remaining in assay [4] was 81.4% (inactive) and 66.6% (inactive). For the same compound, the viability in [4] was 97.9% and 95.3%. In addition, the fold change was 0.891 (inactive) and 0.879 (inactive) in assay [1] (setting [13]); 1.07 and 1.01 in [1] (setting [14]). The cell count is 8770 and 8800 in assay [1] (setting [15]); 9840 and 10000 in assay [1] (setting [16]). Further, the z-score was 0.462 (inactive) in [2] (setting [17]) and -0.44 in assay [2] (setting [18]).

Regarding `CNCCC(Oc1cccc2ccccc12)c1cccs1` (configuration not stated), the fold change in assay [1] (setting [13]) is 0.825 (inactive) and 0.844 (inactive) and 0.922 (inactive); in assay [1] (setting [14]), 1.39 and 1.04 and 2.23. Besides, the cell count was 4830 and 5000 and 7370 in assay [1] (setting [15]); 5860 and 5930 and 7990 in assay [1] (setting [16]). Further, the z-score in assay [2] (setting [17]) is -0.107 (inactive); in [2] (setting [18]), -1.06; in [3] it was -1.4 (inactive) and -1.81 (inactive).

Consider `CN(C)S(=O)(=O)c1ccc2c(c1)/C(=C/c1cc3c([nH]1)CCCC3)C(=O)N2`, for which the period change in [9] was -0.01 h (inactive). For the same compound, in assay [4], the parasite load remaining was 43.1% (inactive). Further, in assay [4], the viability is 152%. Also, in assay [10], the inhibition is -2% (inactive). The fluorescence ratio (interference) in assay [11] is 1 (inactive). The fold change in [1] (setting [13]) was 0.998 (inactive) and 0.964 (inactive); in [1] (setting [14]) it was 1 and 1.24. Further, the cell count in assay [1] (setting [15]) was 3800 and 4420; in assay [1] (setting [16]) it was 3810 and 4590. Besides, the call in [12] was active. For the same compound, the z-score in assay [3] was 1 (inactive).

Turning to `O=C(c1ccc(OCCCc2cnc[nH]2)cc1)C1CC1`, the inhibition in [10] was -3% (inactive). Further, the fluorescence ratio (interference) in assay [11] is 1 (inactive). The fold change in [1] (setting [13]) is 0.955 (inactive) and 1.01 (inactive); in [1] (setting [14]), 1.12 and 0.82. Moreover, the cell count was 9150 and 7760 in assay [1] (setting [15]); 9580 and 7660 in [1] (setting [16]). For the same compound, in assay [12], the outcome was inactive. Also, the z-score in assay [2] (setting [17]) is -0.324 (inactive); in assay [2] (setting [18]), -0.0656; in assay [3] it was -1.01 (inactive).

On to `O=c1onc2n1-c1cc(Br)ccc1OC2`, for which the period change in [9] was 0.015 h (inactive). For the same compound, in assay [10], the inhibition was -4% (inactive). Besides, in [11], the fluorescence ratio (interference) was 1 (inactive). Moreover, the fold change in assay [1] (setting [13]) is 1.09 (inactive) and 0.947 (inactive); in assay [1] (setting [14]) it was 1.04 and 0.916. Besides, the cell count in assay [1] (setting [15]) is 11200 and 5950; in assay [1] (setting [16]) it was 10300 and 6280. The result in [12] was inactive. In addition, the z-score in assay [3] is 0.095 (inactive).

As for `O=C(O)C=Cc1ccc(Cn2ccnc2)cc1`, the fold change in assay [1] (setting [13]) is 0.955 (inactive) and 0.883 (inactive) and 0.902 (inactive); in assay [1] (setting [14]), 1.3 and 1.43 and 0.779. The cell count in assay [1] (setting [15]) was 9560 and 7820 and 10000; in assay [1] (setting [16]), 10000 and 8860 and 11100. The z-score in assay [2] (setting [17]) was -0.304 (inactive) and -0.385 (inactive); in assay [2] (setting [18]) it was 0.761 and 0.973; in [3] it was 0.575 (inactive).

Turning to `CNCCC(Oc1ccccc1C)c1ccccc1` (configuration not stated), the period change in assay [9] is 0.255 h (inactive). Moreover, the inhibition in assay [10] was -5% (inactive). Besides, the fluorescence ratio (interference) in assay [11] is 0.9 (inactive). For the same compound, the fold change is 1.03 (inactive) and 0.898 (inactive) and 0.925 (inactive) in assay [1] (setting [13]); 1.24 and 2 and 2.24 in assay [1] (setting [14]). Moreover, the cell count was 9740 and 9090 and 9100 in [1] (setting [15]); 9500 and 10100 and 9850 in assay [1] (setting [16]). In addition, the call in assay [12] was inactive. Besides, the z-score in assay [2] (setting [17]) is -0.0629 (inactive); in [2] (setting [18]), -0.0775; in assay [3], -0.235 (inactive) and -0.28 (inactive).

Take `O=[N+]([O-])c1ccc2c(c1)S(=O)(=O)C=C2`: the inhibition in [10] is -2% (inactive). Moreover, the fluorescence ratio (interference) in assay [11] is 1 (inactive). Further, the fold change in assay [1] (setting [13]) is 0.698 (active) and 1.19 (inactive); in [1] (setting [14]) it was 0.963 and 0.522. In addition, the cell count was 598 and 1740 in assay [1] (setting [15]); 856 and 1460 in assay [1] (setting [16]). Moreover, the call in assay [12] was inactive. In addition, the z-score in [2] (setting [17]) is 3.07 (active); in assay [2] (setting [18]), -0.336; in assay [3], -1.38 (inactive).

As for `NC(=O)c1cc[n+](CC2=C(C(=O)O)N3C(=O)[C@@H](NC(=O)[C@@H](c4ccccc4)S(=O)(=O)[O-])[C@H]3SC2)cc1`, in assay [9], the period change was -0.015 h (inactive). In addition, the survival in assay [8] is 7.17 (inactive). Also, the parasite load remaining in assay [4] was 79.7% (inactive). Besides, in assay [4], the viability is 103%. Also, in assay [10], the inhibition is 4% (inactive). The fluorescence ratio (interference) in [11] was 1 (inactive). The fold change is 1.02 (inactive) and 0.887 (inactive) in assay [1] (setting [13]); 2.31 and 1.36 in [1] (setting [14]). Moreover, the cell count in assay [1] (setting [15]) was 10400 and 9300; in assay [1] (setting [16]), 10200 and 10500. The results for the z-score in assay [2] (setting [17]), in [2] (setting [18]) and in [3] were 0.659 (inactive), -0.267 and -0.05 (inactive), respectively. The remaining NAD in [5] is 10 nM (inactive). In addition, the luciferase signal in [6] is 36 AU (inactive).
